# The supplement of paper PMC3334620
# The full ranking holds about 33,000 sequences; the median of “E-score (-0.5 to 0.5)” is about -0.016, and the highest 2% start at about 0.32. For the sample, the highest values were picked, then their nearest neighbours and some sequences at random.
# Molecular target: T1, Stp1 (UniProt B3LFK1)
# T1 sequence: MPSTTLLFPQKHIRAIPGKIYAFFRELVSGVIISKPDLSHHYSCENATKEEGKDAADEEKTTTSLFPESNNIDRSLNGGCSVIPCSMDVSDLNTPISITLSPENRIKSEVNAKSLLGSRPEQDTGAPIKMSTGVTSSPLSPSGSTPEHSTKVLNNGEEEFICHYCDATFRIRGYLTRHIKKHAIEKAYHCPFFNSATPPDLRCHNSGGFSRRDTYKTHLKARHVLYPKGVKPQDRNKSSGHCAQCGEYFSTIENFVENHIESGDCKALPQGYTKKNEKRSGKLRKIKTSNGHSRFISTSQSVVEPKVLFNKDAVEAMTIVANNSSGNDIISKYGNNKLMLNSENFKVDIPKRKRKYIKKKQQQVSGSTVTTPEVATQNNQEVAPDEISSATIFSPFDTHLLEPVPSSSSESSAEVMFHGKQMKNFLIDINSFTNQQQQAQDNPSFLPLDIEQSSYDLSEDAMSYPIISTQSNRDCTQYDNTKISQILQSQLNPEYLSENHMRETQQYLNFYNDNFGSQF
# Assay: PBM E-score (8-mer binding enrichment) (E-score (-0.5 to 0.5)); higher = stronger / more preferred TF binding
# Conditions: protein concentration: 200 nM; construct: GST-full length
# Protocol: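 Universal 'all 10-mer' protein binding microarrays (Agilent AMADID 015681) probed with GST-tagged S. cerevisiae TFs (full-length or DBD) made by in vitro transcription/translation (PURExpress), about 100-200 nM. Bound TF was detected with fluorescent anti-GST. Each ungapped 8-mer (which stands for itself and its reverse complement) is scored by the PBM enrichment score (E-score), a modified Wilcoxon-Mann-Whitney statistic from -0.5 to +0.5, computed with the Universal PBM Analysis Suite. Scale: above 0.35 generally sequence-specific binding.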
row,Sequence,PBM E-score
1,AAACGGTT,-0.155
2,CGGCGCGC,0.475
3,AGCCTATG,-0.0976
4,CGGCGCAG,0.428
5,GGCGCCAC,0.384
6,AGAACGCA,-0.00423
7,ACAGGCAC,-0.047
8,GAGCCGCA,0.448
9,AGGGCGCA,0.205
10,AACGCCGG,0.0903
11,GGGCATTA,0.139
12,ACCCGCAT,0.1
13,ATACAGAC,-0.0347
14,ATGATGCG,0.148
15,ATGGGTCA,-0.255
16,CATATAAG,0.118
17,AGCCGCTG,0.0781
18,ACATTAAT,0.0799
19,TCGCGACA,-0.0531
20,ACCTGTAA,0.00569
21,ACGGCACA,0.479
22,AGACATTC,-0.19

row,Sequence,PBM E-score
1,TCTTTGCA,0.165
2,AGCGGCTA,0.165
3,ACCTTGTA,0.0137
4,ACTCACAC,-0.063
5,CCCGCTTA,0.0273
6,GACGCCCC,-0.00392
7,AGCAACCC,-0.306
8,AATTCTGA,0.131
9,GCCATGCC,0.324
10,GTGAGCAC,-0.066
11,ATGACCAA,-0.0118
12,CCATTAGG,-0.209
13,CGGCGAAC,0.317
14,GGGCGGGA,-0.11
15,CCGTCATA,0.0738
16,AAGCCTCA,-0.0215
17,CTTTTTGC,0.0819
18,AGCGCCTC,0.389
19,ACGAGGAT,-0.102
20,GAGGCCAA,-0.164
21,GAAGGGCA,0.231
22,AAGAGTAC,-0.0411

row,Sequence,PBM E-score
1,CCGGCACC,0.254
2,GCGTGGGA,-0.0429
3,CTGCCTGA,-0.0731
4,GCCTCGAC,0.0115
5,CTGAAAGC,0.0435
6,CGGCCTTC,0.322
7,GATATATA,0.314
8,GGCCGCCC,-0.0498
9,AAGGCGGG,-0.112
10,CGGCACAG,0.398
11,GCGTGCCC,0.0203
12,GCGTCTAC,-0.155
13,CGGCACAA,0.405
14,CAGTGCCA,-0.0624
15,ACAGTCGA,-0.262
16,GCCATTGA,0.226
17,ACCTACAT,-0.177
18,AAGGCGCG,0.4
19,CACTGCCA,0.0847
20,AACCATTA,0.123
21,CATGTGGG,-0.144
22,CGCCTCAG,0.289

row,Sequence,PBM E-score
1,ACGCCGCC,0.355
2,GCGCCGAA,0.389
3,ATTTCGCG,0.177
4,CCAAACTA,-0.0843
5,ATCTTTAG,0.0678
6,GCCATCGA,0.0584
7,AATACGGC,0.453
8,GTCACAAA,-0.0375
9,ATGCGGCG,0.485
10,AAGGCTCT,0.21
11,CAATCCAC,-0.128
12,TGGCAACA,0.195
13,AATATAAT,0.0522
14,AACTCAGA,0.183
15,AGTCGCGC,0.0334
16,AAGGCGAG,-0.158
17,CCAACATC,-0.127
18,CGGCTTAG,0.0549
19,AAGCTGGG,-0.164
20,TATCGTCA,-0.0796
